Experimental findings from PubChem BioAssay AID1159580 (chemical genetic matrix, 2015) are described below.

A short description of the assay: chemical genetic growth profiling, strain panel (AID 1159580).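 Further: tested at 20 µM; growth read once vehicle control cultures reached saturation at 30 °C; 1 = growth at the plate median or of vehicle wells; lower values mean less growth of the strain.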 The conditions noted are these: S. cerevisiae deletion strains, growth OD.
[1] abbreviates: locus YHR030C, strain SLT2, hits give low values.

Screen size: about 5,500 compounds; about 2,000 (36%) were called active. Inconclusive results (about 18%) are left out. The list shows a part of the results. A number with no mark means an inactive call. No stated cut-off is given here; in the data, active means normalized growth mostly below about 0.91 (no sharp cut-off); inconclusive means no clear call, values can overlap the other calls; inactive means mostly above about 0.92.

Regarding `CC(=O)Nc1c(C)c(C)c(C)c(C)c1NC(C)=O`, the normalized growth (locus YAL013W, strain DEP1, hits give low values) is 1.01; the normalized growth (locus YBR229C, strain ROT2, hits give low values) was 1.01; the normalized growth (locus YDL101C, strain DUN1, hits give low values) was 1; the normalized growth (locus YDL134C, strain PPH21, hits give low values) is 1; the normalized growth (locus YDR150W, strain NUM1, hits give low values) is 0.989; the normalized growth (locus YEL061C, strain CIN8, hits give low values) was 1.02. The normalized growth is 0.994 (locus YGR078C, strain PAC10, hits give low values); 1.14 under setting [1]; 0.997 (locus YHR087W, strain rtc3, hits give low values); 1.01 (locus YJR043C, strain POL32, hits give low values); 0.988 (locus YJR075W, strain HOC1, hits give low values); 1.04 (locus YLR039C, strain RIC1, hits give low values). The normalized growth (locus YLR058C, strain SHM2 (second series), hits give low values) was 1.02; the normalized growth (locus YLR085C, strain ARP6, hits give low values) is 1.07; the normalized growth (locus YLR262C, strain YPT6, hits give low values) is 1.02; the normalized growth (locus YML094W, strain GIM5, hits give low values) was 1.04; the normalized growth (locus YMR219W, strain ESC1, hits give low values) is 1.02; the normalized growth (locus YMR263W, strain SAP30, hits give low values) is 1.01. For the same compound, the normalized growth is, setting by setting: (locus YNL153C, strain GIM3, hits give low values) 0.995; (locus YNL298W, strain CLA4 (second series), hits give low values) 1.06; (locus YNL322C, strain KRE1, hits give low values) 1.01; (locus YNR030W, strain Alg12, hits give low values) 1.03; (locus YPL055C, strain LGE1, hits give low values) 1.03; (locus YPL241C, strain CIN2, hits give low values) 1.15 [resistant] (active). Further, the normalized growth (locus YPR135W, strain CTF4, hits give low values) is 1.09.

With `CC(=O)Nc1c(I)c(NC(C)=O)c(I)c(C(=O)O)c1I`, the normalized growth is 0.975 under setting [1]; 1 (locus YHR079C, strain IRE1, hits give low values); 0.989 (locus YJL095W, strain BCK1, hits give low values); 0.932 (locus YJR066W, strain TOR1, hits give low values); 0.977 (locus YLR113W, strain HOG1, hits give low values); 0.941 (locus YNL183C, strain NPR1, hits give low values). In addition, the normalized growth is 0.99 (locus YOR231W, strain MKK1, hits give low values) and 0.974 (locus YPL256C, strain CLN2, hits give low values).
